Experimental data taken from PubChem BioAssay (NCI).
Where “and” joins values, the source holds several entries; their conditions need not be identical. Identical values can stand only once. This is part of a sample that, as a whole, favours compounds with a hit. Of some 83,000 tested, about 20% had one in any assay.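 Compound tested at a single concentration for 48 hours in 96-well plates; a percent growth value below 10 was scored as active.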 Values without a mark were called inactive. Calls of active or inactive are those of the source.

Each compound was assayed on MDA-MB-468 breast (assay: NCI-60 one-dose screen, 48 h (100 = growth as untreated, 0 = no growth, -100 = all killed)). Conditions: 10 µM unless noted.

Compound | growth
COc1cc(OC)c(/C=C/S(=O)(=O)Cc2ccc(OC)c(NC(=O)CCC(=O)NO)c2)c(OC)c1 | 40.4%
C=CCSc1nc2ccccc2cc1/C=N/O | 82%
COc1ccc2c(O)c(/C=C3\N=Nc4ncccc43)oc2c1C[C@H]1CCNC[C@H]1F | -39% (active)
CCCCn1c(-c2cccc(OC)c2)nc2cc(OC)c(OC)cc2c1=O | 107%
Cc1cnc(Nc2ccc(OCCN3CCCC3)cc2)nc1Nc1cccc(S(=O)(=O)NC(C)(C)C)c1 | -16.6% (active)
O=C(NC(=S)Nc1ccc(Cl)cc1)c1ccccc1 | -37% (active)
CC(=O)[C@H]1CC[C@]2(C)[C@@H]1CC[C@@H]1[C@@]3(C)C/C(=C/c4cccnc4)C(=O)C(C)(C)[C@@H]3CC[C@]12C | 60.3%
CC(C)(C)OC(=O)Nc1ccc(-c2cccc(Oc3ccc4nnc(Cl)n4n3)c2)cc1 | 61.9%
Cc1cccc(-c2cn3ccnc3c(-c3ccc4ncn(Cc5ccccc5)c4c3)n2)c1 | 83.4%
COc1ccc(C2CC(c3ccc4ccccc4c3)=NN2c2nc(O)c(C3=c4cc(Cl)ccc4=NC3=O)s2)cc1 (stereo not given) | -73.9% (active)
O=C(NO)c1ccc(Cn2c(=O)n(-c3ccccc3F)c(=O)c3ccccc32)cc1 | -10.8% (active)
Cc1ccc(C2CC(c3ccc(Nc4ccnc5cc(Cl)ccc45)cc3)=NN2C=O)cc1 (stereo not given) | 33%
N#CCCN1C/C(=C/c2ccccc2)C(=O)/C(=C/c2ccccc2)C1 | 11.7%
COc1ccc(-c2nc3ccc(-c4nnc(SCC(=O)Nc5ccc(C(=O)/C=C/c6ccccc6)cc5)o4)cc3[nH]2)cc1OC | 104%
NC(=O)c1cc(Cl)ccc1NC(=O)/C=C/c1ccccc1 | 30.7%
CC(=O)OCC(=O)O[C@@H]1C[C@]2(C(C)C)O[C@@]1(C)[C@@H]1CC[C@@H](C)[C@H]1[C@@H]2OC(=O)/C=C/c1ccccc1 | 83.7%
CC(=O)OCCC/C(=C\c1ccc2ccccc2c1)[N+](=O)[O-] | -55.4% (active)
COc1ccc2c(CCCCC(c3ccccc3)c3ccccc3)c3[n+](cc2c1OC)CCc1cc2c(cc1-3)OCO2 | -75.3% (active)
COc1ccc2nc3ccccc3c(NCCNCCO)c2c1 | -72.9% (active)
CNC(=O)c1cc(Oc2ccc3nc(NC(=O)Nc4ccc(Cl)c(Cl)c4)sc3c2)ccn1 | 68.3%

Compound | growth
Cl.Fc1c[c-]c(-c2ccccn2)c(F)c1.[Pt].c1ccc([PH+](C[PH+](c2ccccc2)c2ccccc2)c2ccccc2)cc1 | -75.7% (active)
CCCOC(=O)n1cccc1 | 106%
CN1CCN(c2ccc3nc(-c4c(N)c5c(F)cccc5[nH]c4=O)[nH]c3c2)CC1 | 108% and 102%
NC(=S)N/N=C/c1cn(-c2ccccc2)nc1-c1cc2ccccc2oc1=O | 43.3%
COc1ccc(/C=C2\CCCC3=C2N=C2SC=NN2C3c2ccc(OC)c(OC)c2)cc1OC (stereo not given) | 14.5%
CCCCC(O)Cn1ncc(C(=O)OCC)c1NC(=O)NCc1ccccc1C(F)(F)F (stereo not given) | 98.7%
Cn1cc(-c2nnc(-c3cn(C)c4ncccc34)o2)c2ccccc21 | -11.4% (active)
Clc1ccc2c(NCCNc3nc(Cl)nc4ccccc34)ccnc2c1 | -88.6% (active)
N#Cc1ccccc1-c1ccc(CN2C(=O)S/C(=C\c3ccc(Br)cc3)C2=O)cc1 | 112%
CC(=O)c1ccc(N=C(C#N)C2=C(O)c3ccccc3C2=O)cc1 | 94.5%
O=C(CN1C(=O)CSC1=O)Nc1ccc(C(=O)/C=C/c2cc3ccccc3nc2Cl)cc1 | 48.7%
COc1c(-c2cc(-c3ccc(C)o3)[nH]c(=O)n2)c(O)cc2occc12 | 25.8%
COc1cc(NC(=O)NCc2ccco2)ccc1-c1ccc(NC(=O)NCc2ccco2)cc1OC | 16.8%
O=S(=O)(Nc1ccc(I)cc1F)c1ccc(-c2cnc(C3CC3)o2)cc1 | -9.07% (active)
C=C(C)[C@@H]1CC[C@]2(COC3CCCCO3)CC[C@]3(C)[C@H](CC[C@@H]4[C@@]5(C)C=C(C=O)C(=O)C(C)(C)[C@@H]5CC[C@]43C)[C@@H]12 (stereo not given in full) | -53.1% (active)
CCOC(=O)c1c2c(n3ccc(NC(=O)CCN(CC)CC)cc13)C(=O)c1ncccc1C2=O | 81.7%
O=c1c2c(c(=O)n1O)c1c3ccc[nH]c3nc1c1nc3[nH]cccc3c12 | 64%
COC(=O)C(Br)(C(=O)OC)C(Br)C(Br)C(Br)c1ccccc1 (stereo not given) | 7.49% (active)
Cc1[nH]c(=O)[nH]c(=O)c1CCSSCCc1c(C)[nH]c(=O)[nH]c1=O | 105%
Cc1c(C(=O)Nc2ccccc2F)sc2c(=O)[nH]cnc12 | 106%
